# Source: PubChem
# A selection: hits, their analogues and other compounds. The true share with any hit is near 9.4%.
# SMN2 splice up: enhancers of SMN2 splice variant expression; Potency, µM (doses to about 46.1 µM), without a hit: top-dose activity change, positive = activation, most hits filed as activators; 210,000 tested, 2.8% active; HEK293 SMN2-luciferase splicing reporter, luminescence, 30-36 h; AID 1458; further: % of control where 0% means no effect; nearly all actives have a fitted effect of over 55% in size
#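 qHTS luciferase splicing reporter: luminescence rises when SMN2 exon 7 is included in transfected HEK293 cells. Compound exposure lasted 30-36 h at 37C, with 4.5 mM final sodium butyrate as control, followed by a ONE-Glo read.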
# ELG1 repair inh: ELG1-dependent DNA repair inhibition; HEK293T ELG1-luciferase reporter, luminescence, 16 h; DNA damage induced by 5-fluorouridine; Potency, µM (doses to about 46.1 µM), for the others: top-dose activity change, negative = inhibition, hits mostly inhibitors; 330,000 tested, 2.3% active; AID 504467; further: on the % scale 0 is the no-effect control and ±100 the full control effect; nearly all actives have a fitted effect of over 55% in size
#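 Step one: seed 2,000 cells per well. Step two: pin-transfer compound or DMSO alongside 5-fluorouridine. Step three: incubate 16 hr, 37 °C, 5% CO2. Step four: add ONE-Glo, wait 30 min, read luminescence.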
# FLuc counter: counter-screen for miR-21 project: firefly luciferase inhibitors or activators. Potency, µM (top dose mostly 57.5 µM), for the others: at the top dose activity change, negative = inhibition, actives largely listed as inhibitors. 360,000 tested, 6.9% active. purified FLuc, Km substrates, luminescence inhibition;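 further: plate controls were vehicle for no effect and reference inhibitor for full effect; nearly all actives have a fitted effect of over 55% in size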
# Target sequence (P08659 whole entry, looked up): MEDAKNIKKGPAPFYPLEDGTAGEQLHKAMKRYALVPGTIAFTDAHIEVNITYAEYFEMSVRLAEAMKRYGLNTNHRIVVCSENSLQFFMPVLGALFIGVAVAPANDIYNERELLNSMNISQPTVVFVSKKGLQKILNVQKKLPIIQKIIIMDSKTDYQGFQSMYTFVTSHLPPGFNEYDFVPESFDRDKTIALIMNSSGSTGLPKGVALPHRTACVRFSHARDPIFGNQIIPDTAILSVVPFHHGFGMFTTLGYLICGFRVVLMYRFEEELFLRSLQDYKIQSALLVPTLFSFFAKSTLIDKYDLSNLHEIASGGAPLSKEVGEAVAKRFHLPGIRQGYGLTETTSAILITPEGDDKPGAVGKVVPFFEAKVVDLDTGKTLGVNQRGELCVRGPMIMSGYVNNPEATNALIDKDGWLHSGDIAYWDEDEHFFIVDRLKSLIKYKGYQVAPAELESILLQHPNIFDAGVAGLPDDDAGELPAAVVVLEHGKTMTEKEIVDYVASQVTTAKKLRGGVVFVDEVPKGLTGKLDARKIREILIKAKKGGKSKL
#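 Purified P. pyralis luciferase, 10 nM final, with Km-level 10 uM D-luciferin and 10 uM ATP in 50 mM Tris acetate pH 7.5, 10 mM Mg acetate, 0.01% Tween-20, 0.05% BSA; 6-point qHTS titration about 60 µM downward; luminescence read.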
# NPC1 prom act: NPC1 promoter activation | Huh7 NPC1 promoter luciferase reporter, 24 h | Potency, µM (highest dose often 9.22 µM), for inactives: at the highest dose activation, actives largely listed as activators | 320,000 tested, 2.4% active | AID 485313; further: % of control where 0% means no effect; nearly all actives have a fitted effect of over 60% in size
#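 Quantitative HTS used a cell-based reporter: Huh7 cells stably bearing the NPC1 promoter upstream of luciferase were treated with compounds for 24 h, and promoter activation was read as luminescence.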
# ELG1 genotoxic: genotoxicity induction in ELG1-luciferase HEK293T cells. HEK293T ELG1-luciferase reporter, luminescence, 16 h. Potency, µM (titrated, usually from 46 µM), inactives show top-dose activity change, positive = activation, usual class: activators. 330,000 tested, 1.3% active. AID 504466; further: % of control where 0% means no effect; nearly all actives have a fitted effect of over 60% in size
#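 Luminescence read-out: rising ELG1-luciferase signal, reflecting elevated ELG1 protein under genetic stress, flags genotoxic compounds. Cells were treated for 16 hr at 37 °C before ONE-Glo detection.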
# Rab9 promoter act: activates the Rab9 promoter | Huh7 Rab9 promoter-luciferase reporter, luminescence, 24 h | Potency, µM (titrated, usually from 9.22 µM), without a hit: at the highest dose activation, negative = inhibition, usual class: activators | 320,000 tested, 2.8% active | AID 485297; further: % of control where 0% means no effect; nearly all actives have a fitted effect of over 60% in size
#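 Huh7 cells stably carrying Rab9 promoter–luciferase reporter, plated 1500 cells/well, compound added after 2 h and incubated 24 h at 37 °C; luciferase luminescence then read after 10 min with detection reagent.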
# * hit, by the source's call; ? = inconclusive; · = not tested or not shown; [ ] = remark or other dose. The call rests on the fitted dose curve; in most records, active means well fitted curve in the direction sought with a large enough effect; inconclusive means small, poorly fitted or top-dose-only effect, or another doubt; inactive means no such curve, though single readings can be large; an effect the other way counts as inactive or inconclusive. Potency means the concentration at half of the fitted maximal effect.
SMILES,SMN2 splice up,ELG1 repair inh,FLuc counter,NPC1 prom act,ELG1 genotoxic,Rab9 promoter act
COc1ccc(C(=O)NCCSc2ccccn2)cc1,2.82µM*,?,2.13µM*,0.708µM*,1.03µM*,0.398µM*
COc1ccc(-c2cc(C(=O)OCc3ccccn3)c3ccccc3n2)cc1,·,?,6.75µM*,10.7%,-2.7%,15.6%
CCc1ccc(CNC(=O)CN2C(=O)CSc3c2c(C)nn3-c2ccccc2)cc1,·,·,-4.1%,·,·,·
CC(C)CC(=O)NC1(C(F)(F)F)C(=O)Nc2c1c(=O)[nH]c(=O)n2-c1ccccc1 (stereo not given),?,·,2.8%,·,·,·
Cc1ccc2onc(CC(=O)Nc3ccc(C(C)C)cc3)c2c1,·,·,-1.2%,·,·,·
CCOc1ccc(C2C(=O)N(C3CCCCCC3)CC(=O)N2CCc2ccccc2)cc1OC (stereo not given),·,·,-1.1%,·,·,·
CSCc1c(C(=O)Nc2ccc3c(c2)OCO3)oc2ccccc12,·,?,19µM*,-25.7%,10.9%,18.9%
COc1ccc(-c2nc3sc(CCNC(=O)c4ccc(Br)o4)c(C)n3n2)cc1,·,·,10.7µM*,·,·,·
CC(=O)c1c(C)[nH]c(C(=O)CSc2nc3ccc(C)cc3[nH]2)c1C,-55.5%,11.6µM*,-2.2%,-0.8%,-11.3%,-0.5%
CC1CN(C(=O)N2CCC(C(=O)NCCCc3ccccc3)CC2)c2cc(Cl)ccc2O1 (stereo not given),·,·,-8.8%,·,·,·
Cc1c(C(=O)Nc2ccc3c(c2)OCO3)oc2ccccc12,·,?,1.9µM*,2µM*,2.59µM*,2.24µM*
CCOc1ccc(/C=C/c2nc(C#N)c(Nc3ccc(OCC)cc3)o2)cc1,7.0%,·,5.5%,·,·,·
Cn1cccc1C(=O)N1CCC2(CCN(C(=O)Nc3cccc(F)c3)CC2)CC1,-16.9%,·,·,·,·,·
COc1cccc(C2C(C(=O)c3ccc(C)o3)=C(O)C(=O)N2CCN2CCOCC2)c1 (stereo not given),·,20.6µM*,-2.2%,0.8%,-7.5%,9.5%
COc1cc(Cl)c(C)cc1NC(=O)c1cnc2c(-c3cccc(C)c3)c(C)nn2c1C,·,·,-4.6%,·,·,·
O=C(CCSCc1cccc(Cl)c1)NCc1ccccc1Cl,·,·,-17.1%,·,·,·
COc1cccc(CC(=O)Nc2ccc3nc(C)sc3c2)c1,5.9%,?,16.9µM*,27.6%,17.1%,14.1%
O=C(N/N=C/c1ccc(F)c(F)c1)c1cccc(S(=O)(=O)N2CCCCC2)c1,·,4.5%,6.5%,-4.5%,0.6%,-1.8%
CC(/C=N/Nc1nc(C)cc(=O)[nH]1)=C\c1ccccc1,-13.0%,?,?,5.8%,0.3%,13.5%
O=C(O)/C=C/C(=O)Nc1cccc2cccnc12,·,24.1%,?,2.2%,5.9%,11.3%
C(=N\Nc1ccccn1)/c1ccc(N2CCOCC2)cc1,12.6µM*,?,6.01µM*,3.16µM*,?,2.82µM*
COc1cc(-c2noc(-c3ccc(N(C)C)c([N+](=O)[O-])c3)n2)cc(OC)c1OC,·,·,15.1µM*,·,·,·
Cc1cc(/C=C(\C#N)C(=O)NCc2ccco2)c(C)n1-c1cccnc1,·,6.1%,15.1µM*,?,?,?
CCc1ccc(NC(=O)C2CCCN(S(=O)(=O)c3cccc4cccnc34)C2)cc1 (stereo not given),-18.5%,·,-7.6%,·,·,·
CCN1C(=NCc2cc(OC)c(OC)c(OC)c2)N[C@@H](c2cccc(F)c2)C(C(=O)OC)=C1C,·,·,1.0%,-0.4%,·,-8.4%
SMILES,SMN2 splice up,ELG1 repair inh,FLuc counter,NPC1 prom act,ELG1 genotoxic,Rab9 promoter act
CCc1nc(CN2CCN(c3cc(C(F)(F)F)ccn3)CC2)c(C)[nH]1,·,7.3µM*,-0.2%,-7.3%,-6.4%,-13.7%
COCCOC(=O)C1=C(C)NC(C)=C(C(=O)OC(C)C)C1c1cccc([N+](=O)[O-])c1 (stereo not given),-22.4%,11.6µM*,6.5%,-9.7%[46.1 µM],-2.2%,-6.0%[46.1 µM]
CCOc1ccc(-c2cc(C(=O)O)c3ccccc3n2)c(OCC)c1,117.6%,?,16.9µM*,-1.2%,-1.7%,-2.3%
Cc1ccc(CCNC(=O)c2ccc3c(=O)n(-c4ccccc4)c(=O)[nH]c3c2)cc1,-19.5%,·,-0.8%,·,·,·
Oc1ccccc1N1CCN(c2ccc3ccccc3n2)CC1,·,?,5.36µM*,1.26µM*,?,0.398µM*
C(=N\Nc1nc(-c2ccccc2)cs1)/c1ccco1,14.1µM*,?,2.69µM*,2.82µM*,?,3.16µM*
N=c1oc2ccccc2cc1C(=O)Nc1ccccc1,·,?,0.757µM*,0.501µM*,0.82µM*,1.26µM*
COc1ccc(OC)c(C2C(C(=O)N3CCCCC3)=C(C)Nc3nc4ccccc4n32)c1 (stereo not given),-6.6%,·,-4.6%,·,·,·
CCOc1cc(C(=O)NCCc2csc3nc(-c4ccccc4F)nn23)cc(OCC)c1OCC,·,·,-12.9%,·,·,·
COc1ccc(C(=O)NCC(c2ccc3c(c2)OCO3)N2CCOCC2)cc1OC (stereo not given),·,·,-1.3%,·,·,·
Cc1ccccc1-c1nc(SCC(=O)NCc2ccco2)c2c(=O)n(C)c(=O)n(C)c2n1,·,·,-1.9%,·,·,·
CS(=O)(=O)c1ccc2nc(N)sc2c1,26.5%,?,-5.0%,-3.8%,6.4%,4.5%
CCCOC(=O)c1cccc(Nc2nc(-c3cccnc3)nc3ccccc23)c1,-79.0%,13µM*,-11.4%,-0.4%,-11.9%,0.5%
CC(=O)c1ccc(N2CCN(C(=O)Nc3ccc(Cl)cc3)CC2)cc1,-50.2%,16.4µM*,-4.8%,-0.7%,-7.2%,10.5%
CC1(C)CC=C(O[Si](C)(c2ccccc2)c2ccccc2)CC1,-5.5%,·,·,·,·,·
COc1ccc(C(=O)c2sc(Nc3ccccc3F)nc2N)cc1,·,?,10.7µM*,2.82µM*,?,2.24µM*
COCCCNC1=C(Cl)C(=O)c2ccccc2C1=O,·,?,?,-0.9%,-5.5%,-2.9%
CCC(=O)Nc1cccc(NC(=O)c2cc3ccccc3o2)c1,?,?,2.39µM*,2µM*,?,0.708µM*
C/C(N)=C(/C#N)C(=O)COC(=O)c1cc2c(s1)CCCC2,24.1%,10.9%,15.1µM*,0.6%,?,-19.3%
CCCn1nnnc1SCC(=O)N1CCCc2ccccc21,-6.9%,?,?,-5.0%,14.6µM*,-2.4%
CC1=C(C(=O)Nc2ccccc2)C(c2ccncc2)n2nc(SCc3ccccc3)nc2N1 (stereo not given),7.3%,·,0.1%,·,·,·
O=C(CCCCn1c(=O)c2ccccc2n(CC(=O)Nc2cccc(F)c2)c1=O)NCCc1ccccc1,-2.6%,·,-2.3%,·,·,·
Cc1ccc(Cl)cc1Nc1nc2ccccc2c2nncn12,5.9%,·,-2.0%,·,·,·
